Among the data in PubChem BioAssay (NCI) are growth values, retold here.

Where “and” joins values, the source holds several entries; their conditions need not be identical. Equal entries are not always repeated. The panel holds about 83,000 compounds, 20% with a hit somewhere; the sample as a whole holds those more often.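 Interpretation: 100, growth as untreated; towards 0, rising growth inhibition; 0, no net growth; 0 to -100, cell death. Compounds scoring below 10 were considered active.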 Calls of active or inactive are those of the source.

The first assay has as its system OVCAR-4 ovarian. Kind of assay: NCI-60 one-dose screen, 48 h (100 = growth as untreated, 0 = no growth, -100 = all killed). The settings on record: 10 µM. The protocol:
Growth inhibition of the OVCAR-4 human tumor cell line is measured as a screen for anti-cancer activity. Cells are grown in 96 well plates and exposed to the test compound for 48 hours. Compounds are tested at a single concentration, which is 10^-5 M for most compounds. The reported endpoint is percent growth (GI% or GIPRCNT), where numbers from 0 - 100% represent growth inhibition, and numbers from -100% - 0 represent cell death. For example, a value of 40 represents 60% growth inhibition. A value of 0 means no net growth occurred over the course of the experiment. A value of -40 indicates 40% of cells at the beginning of the experiment died by the end of the experiment. A value of -100 means all cells are dead at the end of the experiment.
NCI-60 Human Tumor Cell Lines Screen was performed using the standard one-dose NCI protocol, which is described in more detail at https://dtp.cancer.gov/discovery_development/nci-60/default.htm.
Compounds with GIPRCNT values below 10 were considered active. Activity score was based on GIPRCNT using the following formula: […]
Score is 0 for GIPRCNT values of 100 or above, 50 for GIPRCNT values of 0, and 100 for GIPRCNT values of -100.
In the case of `CC1(C)OB(c2ccc(Cn3cc(F)c(=O)[nH]c3=O)cc2)OC1(C)C`, the growth was 111% (inactive).

`O=C(O)c1sccc1O`: the growth was 76.5% (inactive).

Turning to `CCc1ccccc1-n1c(N)c(C#N)c(-c2ccc(OC)c(OC)c2)c(C#N)c1=O`, the growth was 113% (inactive).

The same assay, now with this note: 10 µM unless noted.
On to `CCN(CC)CCNc1ccc(C)c2sc3ccccc3c(=O)c12` (tested in a mixture with another compound), for which the growth is 40.7% (inactive) and 53.3% (inactive).

In the case of `CC1(c2ccc3ccccc3c2)CCC(=O)O1` (stereo not given), the growth is 110% (inactive).

For `Nc1nc(SC/C=C/CCl)c2[nH]cnc2n1`, the growth was 116% (inactive) and 100% (inactive).

Consider `CCC(O)c1ccccc1` (stereo not given), for which the growth was 103% (inactive) and 107% (inactive).

On to `CC(=O)Nc1cccc2c1CCCC2`, for which the growth was 106% (inactive) and 107% (inactive).

Consider `Nc1ccccc1Nc1ccccc1`, for which the growth is 93.7% (inactive) and 88.9% (inactive).

As to `CCC(=O)C(CC)c1cccc(OC)c1` (stereo not given), the growth was 105% (inactive).

For the molecule `CCCCCCCCCCCCOc1ccccc1C=O`, the growth is 86.5% (inactive).

`CCCCCCCCCCCCCCCc1cc(O)ccc1N`: the growth was 65.2% (inactive) and -19.7% (active).

For the molecule `O=C(N/N=C/c1ccccc1)N/N=C/c1ccccc1`, the growth was 115% (inactive).

Take `CC1=C(/C=C/C(C)=C/C=C/C(C)=C/C(=O)Nc2ccc(O)cc2)C(C)(C)CCC1`: the growth was 44.3% (inactive).

Take `CC(C)N=c1cc2n(-c3ccc(Cl)cc3)c3ccccc3nc-2cc1Nc1ccc(Cl)cc1`: the growth was 5.39% (active) and 11.1% (inactive) and 7.85% (active).

In the case of `O=C1C2=C(C(=O)c3ccccc31)C(O)(S(=O)(=O)O)C(O)(S(=O)(=O)O)C1N=CC=CC21` (stereo not given), the growth is 28.7% (inactive) and 24.3% (inactive).

On to `CC1=CCC2CC1C2(C)C` (stereo not given), for which the growth is 112% (inactive) and 109% (inactive).

As to `COc1cc2c(c(OC)c1OC)-c1ccc(OC)c(=O)cc1[C@@H](NC(C)=O)CC2`, the growth is 48.4% (inactive) and 57.7% (inactive) and 56.4% (inactive).

Turning to `NC(=O)c1ccccc1OCC(O)CO` (stereo not given), the growth was 103% (inactive).

Regarding `CC1CCCc2sc3nc(NNC(=O)c4cnccn4)n(-c4ccccc4)c(=O)c3c21` (stereo not given), the growth is -3.93% (active) and -20.4% (active).

As to `O=[N+]([O-])c1ccc(/C=N\NC(=S)Nc2ccc(F)cc2)cc1`, the growth is 92.6% (inactive).

As to `CCN(CC)CCOc1ccc2c(c1)C(=O)c1cc(OCCN(CC)CC)ccc1-2`, the growth is 60.7% (inactive) and 40.7% (inactive).

Regarding `N/C(=N\N=C\c1ccc2c(c1)OCO2)N/N=C\c1ccc2c(c1)OCO2`, the growth is 93.8% (inactive).

With `Oc1ccccc1/C=N\NC(=S)N/N=C/c1ccccc1O`, the growth was 25.7% (inactive).

Turning to `CN(C)CCCN1c2ccccc2Sc2ccc(Cl)cc21`, the growth is 83.3% (inactive) and 113% (inactive) and 85.9% (inactive).

Turning to `S=C(S)N1CCCC1`, the growth was 117% (inactive) and 96.8% (inactive).

As for `O=C1NC(=O)C2(CCc3ccccc32)N1` (stereo not given), the growth was 103% (inactive) and 108% (inactive).

`CC(C)(O)Cn1cc(-c2ccc3nc(OC4CC4)ccc3c2)c2c(N)ncnc21`: the growth is 96.3% (inactive) and 63.1% (inactive).

`CC(/C=N/N1C(=O)c2ccccc2C1=O)c1ccccc1` (stereo not given): the growth is 112% (inactive).

As for `COc1c(/C(C)=N/N=c2sc(C(C)=O)nn2-c2ccc(Cl)cc2)c(Oc2ccccc2)c(OC)c2occc12`, the growth is 102% (inactive) and 97.9% (inactive).

Consider `ClC/C=C/CSc1ncnc2nc[nH]c12`, for which the growth is 108% (inactive) and 99% (inactive).

For `c1ccc(NCc2ccc3c(c2)OCO3)cc1`, the growth is 106% (inactive) and 108% (inactive).

With `Cc1ccc(-c2noc(C)n2)cc1`, the growth is 118% (inactive).

Turning to `Cc1cc(-c2ccc(NS(=O)(=O)c3ccccc3)c(C)c2)ccc1NS(=O)(=O)c1ccccc1`, the growth is 66.2% (inactive) and 99% (inactive).

Turning to `CCc1c(CC(=O)O)c2cc(C)ccc2n1Cc1ccc(Cl)cc1`, the growth was 85.5% (inactive) and 105% (inactive).

On to `Clc1ccc(NC(Nc2ccc(Cl)cc2)C(Cl)(Cl)Cl)cc1`, for which the growth was 82.4% (inactive) and 118% (inactive).

For `COc1ccc(-c2cn[nH]c2-c2cc(OC)c(OC)c(OC)c2)cc1N`, the growth is 47.6% (inactive) and 38.8% (inactive).

The same assay, now with this note: 50 µM.
For the molecule `CC1(C)OB(c2ccc(Cn3cc(F)c(=O)[nH]c3=O)cc2)OC1(C)C`, the growth is 69.9% (inactive).

Still in this assay, the particulars now being: 100 µM.
With `O=C(O)c1sccc1O`, the growth was 29.9% (inactive).

As to `CCc1ccccc1-n1c(N)c(C#N)c(-c2ccc(OC)c(OC)c2)c(C#N)c1=O`, the growth was 28% (inactive).
